Only some compounds are listed: those with a hit (about 3% of all), similar ones and a draw of the others.
IEC-6 cytotox: cytotoxicity in IEC-6 intestinal epithelial cells, primary screen, cytotoxicity control for KLF5 inhibitor project, cell-based, luminescence; inhibition, % at 5 µM; AID 1825, 2009; IEC-6 cytotoxicity, luminescence viability; 0.78% of 290,000 active; in the data active means inhibition above about 22%;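 further: 0% = plate median of test compound wells and 100% = cytotoxic reference compound wells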
CSC inhib: cancer stem cell viability inhibitors, primary screen, luminescence; cancer stem cell-like cells viability; inhibition, % at 7.5 µM; 1.1% of 300,000 active; AID 2717, 2010; in the data active means inhibition above about 75%; inconclusive means no clear call, values can overlap the other calls; tested in HMLE shEcad cells
SKKanGAS inh: S. pyogenes SKKanGAS growth inhibitors in kanamycin, primary screen, streptokinase expression inhibitor project, SKKanGAS strain, BacTiter-Glo luminescence; AID 1662, 2009; 6 h; 1.3% of 300,000 active; inhibition, % at 7.5 µM;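 active means mean replicate score, as percent of positive control median, at least 50; inconclusive means mean below 50 but one replicate at or above 50; inactive means mean and every replicate below 50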;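 further: strain carries kanamycin resistance gene driven by streptokinase promoter and grows in 40 µg/ml kanamycin; loss of luminescence reflects streptokinase promoter inhibition or plain growth inhibition; 0% = median of DMSO wells and 100% = positive control at its reference dose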
aSyn 5UTR inh: MLPCN primary screen, SNCA 5' untranslated region. 0.82% of 300,000 active. alpha-synuclein 5'UTR reporter, inhibitor activity. inhibition, % (tested at 7.5 µM); in the data active means inhibition above about 60%; inconclusive means no clear call, values can overlap the other calls;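 further: H4 neuroglioblastoma cells stably carrying SNCA 5'UTR luciferase fusion; 0% = DMSO wells and 100% = positive control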
KLF5 inh: KLF5 expression inhibitors, primary screen, DLD-1 cells, luminescence; inhibition, % at 5 µM; DLD-1 KLF5 promoter-luciferase reporter; 0.23% of 290,000 active; AID 1700, 2009;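 active means inhibition above a per-plate limit of that plate's mean compound inhibition plus 3 SD, cut at about 60% in these data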;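 further: 0% = DMSO wells and 100% = LY294002 at 200 µM; higher means less KLF5 promoter-driven luciferase light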
Active calls of the source: *; ? = inconclusive; . = no result given.

SMILES	IEC-6 cytotox	CSC inhib	SKKanGAS inh	aSyn 5UTR inh	KLF5 inh
O=C(NNC(=O)C12CC3CC(CC(C3)C1)C2)c1cnccn1	-2.1	4.6	2.2	37.1	-5.4
C[C@H]1CN([C@@H](C)CO)C(=O)Cc2cc(NC(=O)CCC(F)(F)F)ccc2O[C@H]1CN(C)Cc1ccc(-c2ccccc2)cc1	.	122.7*	.	.	.
Cc1ccc2nc(-c3cc(-c4ccccc4)no3)cn2c1	3.2	-12.3	-10.4	85.8*	-91.6
COc1ccccc1NC(=O)c1ccc([N+](=O)[O-])o1	.	14.9	18.9	-98.1	.
Cc1ccc(-c2ccc([C@H]3[C@H]4C=CC[C@@H](C)[C@@H]4C(=O)N3Cc3ccccc3)c(F)c2)cc1	.	40.7	40.2	35.3	.
CCCN(CC(=O)Nc1ccccc1OC)C(=O)c1ccc(S(=O)(=O)Nc2ccccc2)cc1	.	-8.8	16.6	11.8	.
O=C1C2C3C=CC(C3)C2C(=O)N1/N=C/c1cn(Cc2ccccc2)c2ccccc12 (stereo not given)	-6.2	72.7	4.8	66.5*	-23.6
Nc1cc2c3c(cccc3c1)C(=O)N(CCN1CCCC1)C2=O	61.6*	35.7	-0.8	54.0	-8.7
C[C@H]1[C@H](C)CC[C@]2(C(=O)O)CC[C@]3(C)C(=CC[C@@H]4[C@@]5(C)C[C@@H](O)[C@H](O)C(C)(C)[C@@H]5CC[C@]43C)[C@H]12	-6.3	94.7*	102.9*	5.1	-2.5
Cn1nc(-c2ccc(NCCO)c([N+](=O)[O-])c2)c2ccccc2c1=O	0.8	-5.1	1.3	45.3	10.7
c1ccc(OCc2nc3c4c(ncn3n2)-c2ccccc2CC42CCCC2)cc1	-2.9	19.8	52.2*	9.1	7.6
Cc1ccc(OCCSc2nc(NC(C)C)nc(NC(C)C)n2)cc1	4.3	89.6*	71.6*	24.8	-12.9
CN(C)c1ccc(-c2nnc(-c3cccs3)o2)cc1	1.1	.	-1.0	81.9*	-98.0
COc1ccc(C23CC4CC(CC(C(=O)O)(C4)C2)C3)c(F)c1	-2.5	-11.9	-4.2	2.2	8.3
Cc1nc2c(C)cccn2c(=O)c1NC(=O)c1ccco1	.	.	39.2	-2.8	.
Fc1ccc(CSc2nc3ccccc3[nH]2)c2ccccc12	-4.6	?	50.3*	-42.9	-41.5
COc1ccccc1OS(=O)(=O)c1ccc(NC(C)=O)cc1	5.1	-1.4	-3.6	9.6	-9.9
CN(C)CCNC(=O)COc1ccc(C23CC4CC(CC(C4)C2)C3)cc1	5.1	82.1*	9.2	-55.2	-41.0
C=C(CC1([C@@H](NP(=O)(c2ccccc2)c2ccccc2)[C@H]2C[C@@H]2CCCC)CC1)c1ccccc1	1.0	123.3*	77.3*	-15.9	0.7
NC(=NCCc1ccccc1)NC(=O)c1cc(Cl)ccc1O	.	23.1	-1.7	-108.1	.
Cc1nc2cc(-c3ccc(Cl)cc3)nn2c(C)c1CCC(=O)NC(C)c1ccc2c(c1)OCCO2 (stereo not given)	-4.8	12.4	25.5	73.8*	2.9
O=c1[nH]c(-c2ccccc2)ncc1Oc1ccccc1	.	-3.4	-1.0	15.9	.
O=C(Nc1cccnc1Cl)c1cc2ccccc2o1	-4.7	-11.4	-1.2	-166.1	-181.9
Cc1ccc(S(=O)(=O)n2ccc(=O)[nH]2)cc1	2.1	4.8	1.6	21.0	0.4
CCNC(=S)N/N=C/c1ccccc1[N+](=O)[O-]	6.9	-8.3	.	-2.3	-15.5
SMILES	IEC-6 cytotox	CSC inhib	SKKanGAS inh	aSyn 5UTR inh	KLF5 inh
Cc1ncoc1C(=O)NC1CCCc2c1cnn2-c1ccc(C(C)(C)C)cc1 (stereo not given)	2.2	.	-4.3	-12.1	0.9
O=C(N/N=C\c1ccc(O)c([N+](=O)[O-])c1)C1COc2ccccc2O1 (stereo not given)	0.7	-6.7	-5.0	3.9	-24.0
CC1=C(C(=O)OC2CCCC(C)C2)C(c2ccccc2)NC(=O)N1 (stereo not given)	1.1	-5.3	-7.1	-1.1	-13.6
COc1ccc(NS(=O)(=O)N2CCOCC2)cc1	1.8	-28.6	7.1	13.3	-22.2
COCCCN=Cc1c(C)[nH]n(-c2ccc(Br)cc2Br)c1=O	-6.7	-2.1	-2.6	-11.1	-19.5
Cc1cc2oc(=O)c(CC(=O)NCCCN(C)C)c(C)c2c2occ(C(C)(C)C)c12	5.1	90.9*	-4.8	?	-68.9
COCCn1c(SCC(=O)Nc2ccc(F)cc2)nc2c([nH]c3ccccc32)c1=O	1.4	-6.0	50.8*	-6.6	-26.9
CCOC(=O)c1c(NC(=S)N2CCCCC2)sc2c1CCN(C(=O)OCC)C2	-3.2	93.3*	10.4	-22.1	-27.3
CCOC(=O)C1=NN(C(=O)c2cccc(Br)c2)C(O)(C(C)(C)C)C1 (stereo not given)	4.6	2.4	89.9*	104.7*	-35.4
